Screen size: about 350,000 compounds; about 31,000 (8.9%) were called active. About 15% were inconclusive and are not listed. Calls follow the shape of the dose curve; as a rule, active = well fitted inhibition curve with a large enough effect; inconclusive = small, poorly fitted or top-dose-only effect; inactive = no such curve, though single readings can be large or run the other way. Shown is part of a subset that was picked to be rich in actives.
Molecular target: Histone-lysine N-methyltransferase EHMT2 (Homo sapiens) (UniProt Q96KQ7)
Sequence (Q96KQ7 913-1193 limits assumed): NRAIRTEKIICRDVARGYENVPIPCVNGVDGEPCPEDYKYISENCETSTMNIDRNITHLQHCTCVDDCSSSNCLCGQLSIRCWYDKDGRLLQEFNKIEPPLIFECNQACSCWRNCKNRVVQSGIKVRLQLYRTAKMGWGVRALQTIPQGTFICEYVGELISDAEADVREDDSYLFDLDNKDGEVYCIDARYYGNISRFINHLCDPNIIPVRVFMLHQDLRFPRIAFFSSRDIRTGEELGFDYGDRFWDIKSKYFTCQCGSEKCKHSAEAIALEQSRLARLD
Assay: qHTS Assay for Inhibitors of Histone Lysine Methyltransferase G9a; also: nearly all actives have a fitted effect of over 75% in size
Settings: G9a H3K9 monomethylation, AlphaScreen, 2 h; series mostly up to 59 µM
Summary of the method: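 Using a bead-based AlphaScreen, monomethylated H3K9 product from 2 h room-temperature reactions (G9a 20 nM, peptide 500 nM, SAM 20 uM) was detected with 0.5 ug/mL rabbit anti-H3K9me1 antibody.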
% is scaled to controls: 0 for no effect and ±100 for the full control effect; potency is read from the fitted curve at half-maximal effect.

Potency, inactive:
CCOc1ccccc1NC(=O)c1ccc2c(c1)CCN2S(=O)(=O)c1ccc(C)cc1
CCSc1nc2sc3c(c2c(=O)[nH]1)CC(C)(C)OC3
Cc1cc(OCC(=O)N2CCN(c3ncccn3)CC2)ccc1Cl
COc1cccc(CNC(=O)C(=O)NCC(c2cccs2)S(=O)(=O)c2ccccc2)c1 (stereo not drawn)
Cc1cc(-c2cccs2)nc(-n2cccc2)n1
O=C(CCn1c(=O)[nH]c2ccccc2c1=O)NCCCN1CCN(c2cccc(Cl)c2)CC1
CCOc1ccc(NC(=O)CC2C(=O)N(c3cccc(OC)c3)C(=O)N2C2CCCCC2)cc1 (stereo not drawn)
Cc1cc2nc(C)n(CCCNC(=O)Nc3ccccc3)c2cc1C
O=C(Cn1nc([N+](=O)[O-])nc1Br)NC1CCCCC1
CCOC(=O)c1ccc(NC(=S)N2CCN(c3ccccn3)CC2)cc1
CCOCCCNC(=O)c1c(NC(=O)Cc2coc3c(C)c(C)ccc23)sc2c1CCC2
CCOC(=O)c1ccccc1CN1C(=O)c2ccccc2S1(=O)=O
CCCC12CN3CC(CCC)(CN(C1)C3c1c[nH]c3ccc(OC)cc13)C2=O (stereo not drawn)
Cc1nnc(SCC(=O)Nn2cnnc2)s1
Cc1ccc(CN2C(=O)N/C(=C/c3cc(C)n(-c4ccccn4)c3C)C2=O)cc1
CCOc1ccc(-c2n[nH]c3c2C(c2ccccc2OC)N(c2ccc(Br)cc2)C3=O)cc1 (stereo not drawn)
Cn1c(SCc2ccc(F)cc2)nnc1-c1ccncc1
CCCS(=O)(=O)Nc1cccc(-c2cn3ccsc3n2)c1
COc1ccc(CNC(=O)C2CCN(C(=O)c3ccco3)CC2)cc1
O=S(=O)(c1ccc(-c2ccno2)s1)N1CCCCC1
Cc1ccc(-n2c(CNc3ccc(F)cc3)nnc2SCC(=O)N2CCOCC2)cc1
CCc1ccccc1NC(=O)CSc1nc(C)c(C(=O)Nc2ccccc2)c(-c2ccc(Cl)cc2)c1C#N
COCC(=O)N1CCCC(C(=O)c2ccc(C(F)(F)F)cc2)C1 (stereo not drawn)
Cc1ccc(OCCSc2nc3ccc(NC(=O)COc4ccc(C)cc4)cc3s2)cc1
O=c1c2ccccc2n(Cc2cccc(Cl)c2)c(=O)n1Cc1ccccc1
CCOc1cc(/C=C2\SC(N3CCCC(C)C3)=NC2=O)ccc1O (stereo not drawn)
CCOc1ccccc1NC(=O)C1CCC(CNc2c(N3CCOCC3)c(=O)c2=O)CC1 (stereo not drawn)
COc1ccc(NC(=O)C2CCCN(S(=O)(=O)c3c(C)[nH]c(=O)[nH]c3=O)C2)c(OC)c1 (stereo not drawn)
O=C(Nc1ccc2oc(-c3ccc(O)c(Br)c3)nc2c1)c1cc2ccccc2o1
Cn1nc(-c2ccccc2)c2cc([N+](=O)[O-])ccc21
CCOCCCNC(=O)C(NC(=O)Cc1c[nH]c2ccccc12)c1ccc(OC)cc1 (stereo not drawn)
CCc1ccc(CNC(=O)C2CCN(c3nnc(C)c4c(C)n(-c5ccc(C)cc5)nc34)CC2)cc1
Cc1ccc(NC(=O)N2CCC(c3nc4c(nnn4Cc4c(F)cccc4Cl)c(=O)[nH]3)CC2)cc1
CCOc1ccccc1CNC(=O)c1cnc2c(-c3ccc(OCC)c(OCC)c3)c(C)nn2c1C
Cc1ccc(S(=O)(=O)NCC(=O)Nc2ccc3c(c2)OCCO3)cc1
O=C(NCCOCc1ccc(Cl)cc1)c1ncn[nH]1
CC/C(O)=N\S(=O)(=O)c1ccc(N=NN(C)C)cc1
CC(O)COc1ccccc1 (stereo not drawn)
Cc1nc(-c2ccc(F)cc2)c(CC(=O)N(C)CC(=O)Nc2c(C)cccc2C)s1
CCc1ccc(NC(=O)C(=O)NNC(=O)c2cccs2)cc1
COc1ccc(-n2c(C)csc2=S)cc1
CCc1c(C)sc(NC(=O)c2ccc(Br)o2)c1C(=O)OC
Cc1nc2ccccc2c(=O)n1-c1ccc(F)c(NC(=O)c2cccs2)c1
Cc1ccccc1OCC(O)CN1CCN(c2ccccn2)CC1 (stereo not drawn)
COC(=O)c1cn(CC(=O)NCc2cccs2)c2ccccc12
Cc1ccc(CCNC(=O)c2ccc3c(c2)nc2n3CCC(C)C2)cc1 (stereo not drawn)
CC1CCCN(c2cc3c(cc2F)c(=O)c(S(=O)(=O)c2cccc(Cl)c2)cn3Cc2ccccc2)C1 (stereo not drawn)
O=C(CSc1nnc(-c2cccnc2)n1Cc1ccco1)c1ccc(Cl)cc1
CCOc1ccc(CCNC(=O)c2c(C)oc3ncn(C)c(=O)c23)cc1
COc1cc(Br)cc2cc(S(=O)(=O)c3ccccc3)c(=O)oc12
CCCn1c(N)c(C(=O)CSc2nnc3n2CCCCC3)c(=O)[nH]c1=O
Cc1ccc(C)c(Cn2c(C)c(CNCc3ccc(F)cc3)c(C(=O)O)c2C)c1
CCOc1ccc(CC(=O)NC2CCN(Cc3ccccc3)CC2)cc1
CCOc1ccc(OCC)c(NS(=O)(=O)c2ccc3[nH]c(=O)ccc3c2)c1
CC(=O)c1ccccc1OCc1ccc(C(=O)c2ccccc2)cc1
Cc1cc(C)cc(NC(=S)NCc2ccc(F)cc2)c1
Cc1nc(SCC(=O)N2CCN(c3ccccc3)CC2)[nH]c(=O)c1C
CCOc1ccc(C2CC(=O)c3c([nH]c(C(=O)OCc4ccccc4)c3C)C2)cc1 (stereo not drawn)
CCc1ccc(NC(=O)c2cc(S(=O)(=O)NC3CCCCCC3)ccc2F)cc1
CCOc1ccccc1NC(=O)COc1ccc(S(=O)(=O)N2CCCC2)cc1
Nc1nnnn1/N=C/c1cccs1
Cc1ccc(CNC(=O)c2c(O)nc3c(C)cccn3c2=O)cc1

Potency, active:
O=C1Nc2ccc(Br)cc2/C1=N/N=C/C1=C(N2CCOCC2)C(=C\c2ccccc2)/CC1 12.6 µM
CCn1c(=O)n(CC)c2cc(N3CCCC3)c(NC(=O)c3ccccc3Br)cc21 44.7 µM
Cc1cccc(NC(=S)NCc2ccc3[nH]c4c(c3c2)CCCC4)c1 39.8 µM
CC(C)c1ccc(C2C(C(=O)c3ccco3)=C(O)C(=O)N2CC2CCCO2)cc1 (stereo not drawn) 44.7 µM
O=C(CSc1nccn1-c1ccc(F)cc1)Nc1cccc2ccccc12 14.1 µM
CCN(CC)c1ccc(NC(=O)CCc2nnc3ccc(N4CCCCC4)nn23)c(C)c1 44.7 µM
CC(=O)Nc1ccc(C(=O)CSc2nc3ccc(C)cc3[nH]2)cc1 7.08 µM
COc1ccc(CC(=O)Nc2nnc3n2CCS3)cc1OC 12.6 µM
C=CCn1c(SCC(=O)NCc2ccccc2)nnc1-c1cc(Br)ccc1O 10 µM
CC(Oc1ccc2ccccc2c1)C(=O)NNC(=S)NC(=O)c1ccco1 (stereo not drawn) 20 µM
CCOCC(=O)NCc1ccc2c(c1)cc(C)n2C 35.5 µM
Cc1ccc(-n2c(-c3ccc(Cl)cc3)n[nH]c2=S)cc1 1.41 µM
Cc1cc(C)nc(NS(=O)(=O)c2ccc(N/C=C\C(=O)c3cccs3)cc2)n1 50.1 µM
CCCC(=O)N1c2ccc(-c3csc(N)n3)cc2CC1C (stereo not drawn) 70.8 µM
O=[N+]([O-])c1c(NCCO)cc(Sc2nc3ccccc3s2)c2nonc12 3.55 µM
CCC(c1nnnn1Cc1ccco1)N(Cc1cc2cc(OC)ccc2[nH]c1=O)C1CCCCC1 (stereo not drawn) 3.16 µM
CCN(CC)c1ccc(NS(=O)(=O)c2cc(-c3cc(C)no3)ccc2C)c(C)c1 3.16 µM
O=C1NC(=O)C2C1C(c1ccc([N+](=O)[O-])cc1)=NN2Cc1ccccc1 (stereo not drawn) 50.1 µM
CCOC(=O)CCc1c(C)c2ccc(OCc3nn[nH]n3)c(C)c2oc1=O 50.1 µM
CCOc1ccc(OCC)c(NC(=O)C(NS(=O)(=O)c2ccc3c(c2)oc(=O)n3C)C(C)C)c1 (stereo not drawn) 56.2 µM

activity, negative = inhibition, inactive:
COc1ccccc1C(=O)NCC(=O)OCC(=O)Nc1nnc(-c2ccccc2)o1 17.3% [at 12.7 µM]
COc1ccccc1-c1sc2ccccc2c1-c1ccc(C(C)=O)cc1 226% [at 102 µM]
Cc1c(C(C)CCCO)oc(=O)c2c1Oc1c(C)c(C(C)C[C@@H](C)O)oc(=O)c1C2 (stereo partly drawn) 9.9% [at 2.33 µM]
Cc1ccc(C(=O)OCC(=O)Nc2ccc(Cl)cn2)cc1S(=O)(=O)N1CCOCC1 -29% [at 102 µM]
CCOC(=O)c1c(NC(=O)c2ccc(S(=O)(=O)N(C)CC3CCCO3)cc2)sc2c1CC(C)(C)NC2(C)C (stereo not drawn) 69.6% [at 102 µM]
Cc1ccc(S(=O)(=O)CC(=O)Nc2sc(C)c(C)c2C(N)=O)cc1 -22.4% [at 0.501 µM]
COc1ccc(S(=O)(=O)N(C)CC(=O)N2CCCC2)cc1 -6.5% [at 102 µM]
Cc1cccc(C)c1Nc1c(-c2ccccc2O)nc2ncccn12 -7.84% [at 12.7 µM]
COc1ccccc1/C=C/C(=O)OCC(=O)NC1CCCCCC1 25.2% [at 2.33 µM]
O=C(O)/C=C/c1cn(-c2ccccc2)nc1-c1cccs1 -5.58% [at 102 µM]
COc1ccc(S(=O)(=O)N2CCOCC2)cc1NC(=O)Cc1c(F)cccc1Cl 17.5% [at 12.7 µM]
